Source: PubChem BioAssay (Tox21)
A number with no mark means an inactive call. Inconclusive results are not listed. Where a call stands in place of a potency, no number is given. Activity calls are given as the source filed them. Unless noted, calls come from the whole dose curve; as a rule, active = well fitted curve in the direction sought with a large enough effect in the repeat runs; inconclusive = weak or mixed curves; inactive = no such curve, though single readings can be large; an effect the other way counts as inactive or inconclusive.

Columns and labels:
[1] = qHTS assay to identify small molecule antagonists of the androgen receptor (AR) signaling pathway using the MDA cell line in the presence of 0.5 nM R1881 - cell viability counter screen (AID 1259242); note: nearly all actives have a fitted effect of over 45% in size; note: potency is the fitted concentration of half-maximal effect
Procedure, shortened: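 qHTS format. MDA-kb2 (MMTV-luc, AR/GR responsive) + cpd + 0.5 nM R1881 final, 16 hr 37C/0% CO2 → CellTiter-Fluor 30 min → fluorescence intensity.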

[2] = biological target: Androgen receptor (Homo sapiens) (UniProt P10275); test: qHTS assay to identify small molecule antagonists of the androgen receptor (AR) signaling pathway using the MDA cell line in the presence of 0.5 nM R1881 (AID 1259243); note: nearly all actives have a fitted effect of over 50% in size; note: potency is the fitted concentration of half-maximal effect
Chain of Androgen receptor (Homo sapiens) (P10275 whole entry, looked up): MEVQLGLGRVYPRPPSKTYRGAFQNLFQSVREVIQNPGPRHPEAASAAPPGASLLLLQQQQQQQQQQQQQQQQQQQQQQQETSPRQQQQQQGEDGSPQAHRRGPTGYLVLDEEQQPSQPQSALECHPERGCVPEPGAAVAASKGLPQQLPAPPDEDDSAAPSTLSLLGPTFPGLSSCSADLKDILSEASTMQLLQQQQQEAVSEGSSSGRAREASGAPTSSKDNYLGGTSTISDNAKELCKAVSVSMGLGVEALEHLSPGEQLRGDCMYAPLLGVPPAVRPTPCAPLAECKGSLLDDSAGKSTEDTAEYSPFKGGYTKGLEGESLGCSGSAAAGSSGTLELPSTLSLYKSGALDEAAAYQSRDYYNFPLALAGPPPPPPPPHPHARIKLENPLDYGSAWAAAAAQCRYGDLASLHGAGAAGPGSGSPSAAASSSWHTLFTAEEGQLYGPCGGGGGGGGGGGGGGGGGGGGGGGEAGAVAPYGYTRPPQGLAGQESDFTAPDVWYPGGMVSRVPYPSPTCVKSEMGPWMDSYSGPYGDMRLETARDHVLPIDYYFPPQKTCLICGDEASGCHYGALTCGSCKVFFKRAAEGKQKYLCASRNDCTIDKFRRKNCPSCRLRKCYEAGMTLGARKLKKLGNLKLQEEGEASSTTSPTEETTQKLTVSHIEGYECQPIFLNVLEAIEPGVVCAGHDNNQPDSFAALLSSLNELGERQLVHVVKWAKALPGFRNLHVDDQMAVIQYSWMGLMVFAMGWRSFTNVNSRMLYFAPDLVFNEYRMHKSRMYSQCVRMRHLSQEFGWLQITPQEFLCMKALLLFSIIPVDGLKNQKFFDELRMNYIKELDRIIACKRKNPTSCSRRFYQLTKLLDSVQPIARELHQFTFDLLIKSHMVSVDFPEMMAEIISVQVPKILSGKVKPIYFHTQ
Procedure, shortened: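 Antagonist mode quantitative HTS in MDA-kb2 MMTV-luciferase cells, agonist R1881 at 0.5 nM final, 16 hr exposure at 37C and 0% CO2, luminescent detection.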

[3] = qHTS assay to identify small molecule phospholipidosis (PLD) inducers (AID 1259344; active = well fitted curve in the direction sought with a large enough effect; an effect the other way counts as inactive or inconclusive; note: potency is the fitted concentration of half-maximal effect)
Procedure, shortened: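 Phospholipid accumulation was scored by imaging: fixed, Hoechst-counterstained HepG2 cells stained with LipidTOX Red after 24 h compound exposure at 37 C. Read-outs were pit count and pit intensity per well or per cell, with amiodarone and DMSO controls.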

[4] = qHTS assay to identify small molecule HDAC inhibitors (AID 1259364);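 note: wild-type HCT-116 cells with endogenous class I/II HDAC activity; top concentration of the series differs between compounds; nearly all actives have a fitted effect of over 45% in size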
Procedure, shortened: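 Quantitative high-throughput format: overnight-seeded HCT-116 cells got compounds for 2 hr at 37C; HDAC-Glo I/II reagent added, 30 min RT, luminescence measured.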

[5] = qHTS assay to identify small molecule HDAC inhibitors - cell viability counter screen (AID 1259365); note: series mostly up to about 92 µM; nearly all actives have a fitted effect of over 50% in size
Procedure, shortened: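 Luminescence from CellTiter-Glo, developed 30min at room temperature, reports viability of wild-type HCT-116 cells treated 2hr with compounds at 37 C and 5% CO2 after overnight plating.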

[6] = qHTS assay to identify small molecule agonists of the sonic hedgehog signaling (Shh) pathway - cell viability counter screen (AID 1259366); note: nearly all actives have a fitted effect of over 50% in size; note: potency is the fitted concentration of half-maximal effect
Procedure, shortened: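 Cytotoxicity counter screen run in the same wells as the Shh reporter assay. NIH/3T3 cells carrying a Gli1 response element–driven luciferase were treated with DMSO-dissolved compounds for 24hr, and live-cell protease activity was measured with CellTiter-Fluor.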

[7] = qHTS assay to identify small molecule antagonists of the sonic hedgehog signaling (Shh) pathway - cell viability counter screen (AID 1259367); note: nearly all actives have a fitted effect of over 55% in size; note: potency is the fitted concentration of half-maximal effect
Procedure, shortened: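 Viability was read by CellTiter-Fluor fluorescence in the same wells, reagent added 23 hr into compound treatment and incubated 1 hr at 37C. The 3T3 Gli1-Luc reporter cells (2,000/well) received conditioned medium after compound and ran 24 hr.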

[8] = qHTS assay to identify small molecule agonists of the sonic hedgehog signaling (Shh) pathway (AID 1259368; calls by dose curve;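 note: NIH/3T3-derived 3T3Gli1-Luc cells carrying a stable Gli1-driven firefly luciferase reporter; series mostly up to about 92 µM; nearly all actives have a fitted effect of over 15% in size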)
Procedure, shortened: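 Quantitative high-throughput format using a Gli1-driven firefly luciferase reporter line derived from NIH/3T3 cells. After a 24 hr compound treatment at 37 C and 5% CO2, luminescence reported Gli1 response element activity.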

[9] = qHTS assay to identify small molecule antagonists of the sonic hedgehog signaling (Shh) pathway (AID 1259369; calls by dose curve; note: nearly all actives have a fitted effect of over 45% in size; note: potency is the fitted concentration of half-maximal effect)
Procedure, shortened: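 Stable Gli1-Luc reporter NIH/3T3 clone; quantitative HTS in stimulated mode with conditioned medium. Luminescence measured after 24hr compound treatment at 37 C.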

[10] = qHTS assay to identify small molecule agonists of the androgen receptor (AR) signaling pathway in the presence of an antagonist - cell viability counter screen (AID 1259379); note: nearly all actives have a fitted effect of over 25% in size; note: potency is the fitted concentration of half-maximal effect
Procedure, shortened: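 Nilutamide-containing (3.0uM final) MDA-kb2 cultures, 3,000 cells/well, were treated with compounds across 15 concentrations. After 16 hr at 37C with no CO2, cell viability was determined by CellTiter-Fluor fluorescence in the luciferase assay wells.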

[11] = qHTS assay to identify small molecule agonists of the estrogen receptor beta (ER-beta) signaling pathway - cell viability counter screen (AID 1259380); note: nearly all actives have a fitted effect of over 30% in size; note: potency is the fitted concentration of half-maximal effect
Procedure, shortened: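 Steps: plate ER-beta-UAS-bla HEK293T cells, rest 6 hr; add compounds in DMSO; incubate 16 hr at 37C, 5% CO2; add FRET substrate 2 hr; add CellTiter-Glo, wait 30 min at room temperature; read luminescence.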

[12] = biological target: Androgen receptor (Homo sapiens) (UniProt P10275); test: qHTS assay to identify small molecule agonists of the androgen receptor (AR) signaling pathway in the presence of an antagonist (AID 1259381; calls by dose curve; note: nearly all actives have a fitted effect of over 15% in size)
Procedure, shortened: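 Reporter-gene luminescence from MDA-kb2 cells exposed 16hr at 37C (0% CO2) to 15-point compound titrations with 3.0uM final nilutamide as AR antagonist.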

[13] = qHTS assay to identify small molecule antagonists of the estrogen receptor beta (ER-beta) signaling pathway - cell viability counter screen (AID 1259382); note: nearly all actives have a fitted effect of over 55% in size; note: potency is the fitted concentration of half-maximal effect
Procedure, shortened: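 Viability is scored by CellTiter-Glo luminescence (30 min, room temperature) in ER-beta-UAS-bla HEK293T wells already read for reporter fluorescence. Compound exposure lasts 16 hr at 37C alongside 1nM 17-beta-estradiol in charcoal-stripped serum medium.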

[14] = qHTS assay to identify small molecule agonists or antagonists of the thyroid stimulating hormone receptor (TSHR) signaling pathway - wild type cell line counter screen (AID 1259384; calls by dose curve)
Procedure, shortened: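 Counter screen in untransfected Hek293: compounds (15-point titration, triplicate) plus phosphodiesterase inhibitor Ro20-1724 added after 18 h plating; 30 min RT. Intracellular cAMP via competitive d2/cryptate immunoassay, 1 h incubation.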

[15] = biological target: Thyrotropin receptor (Homo sapiens) (UniProt P16473); test: qHTS assay to identify small molecule antagonists of the thyroid stimulating hormone receptor (TSHR) signaling pathway (AID 1259385; calls by dose curve; note: nearly all actives have a fitted effect of over 20% in size; note: potency is the fitted concentration of half-maximal effect)
Chain of Thyrotropin receptor (Homo sapiens) (P16473 whole entry, looked up): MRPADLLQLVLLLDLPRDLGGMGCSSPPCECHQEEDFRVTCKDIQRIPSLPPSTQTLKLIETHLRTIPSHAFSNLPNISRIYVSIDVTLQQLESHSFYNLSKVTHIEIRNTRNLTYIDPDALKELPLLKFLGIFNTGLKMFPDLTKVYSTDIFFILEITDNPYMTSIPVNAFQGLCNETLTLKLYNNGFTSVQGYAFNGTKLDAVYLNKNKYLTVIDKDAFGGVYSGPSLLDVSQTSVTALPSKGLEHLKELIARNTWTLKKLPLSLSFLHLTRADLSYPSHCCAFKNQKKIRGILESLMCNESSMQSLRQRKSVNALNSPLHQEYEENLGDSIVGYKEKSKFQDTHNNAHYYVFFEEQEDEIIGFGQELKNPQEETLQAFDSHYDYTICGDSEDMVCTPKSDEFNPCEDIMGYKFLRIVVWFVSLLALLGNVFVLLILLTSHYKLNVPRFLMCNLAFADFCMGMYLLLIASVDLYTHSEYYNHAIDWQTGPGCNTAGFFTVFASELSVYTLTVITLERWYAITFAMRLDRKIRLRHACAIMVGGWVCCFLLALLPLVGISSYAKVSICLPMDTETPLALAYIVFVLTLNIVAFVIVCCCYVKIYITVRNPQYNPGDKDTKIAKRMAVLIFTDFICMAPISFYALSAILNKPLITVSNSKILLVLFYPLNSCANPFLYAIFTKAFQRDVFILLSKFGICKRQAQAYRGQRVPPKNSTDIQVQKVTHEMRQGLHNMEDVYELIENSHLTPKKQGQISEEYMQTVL
Procedure, shortened: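 Antagonist mode: compound-treated TSHR-expressing HEK293 cells were stimulated with 1.5 ng/mL TSH (final) in presence of Ro20-1724 for 30 min at RT. HTRF cAMP detection after 1 h; each compound tested at 15 concentrations, triplicate.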

[16] = qHTS assay to identify small molecule agonists of the estrogen receptor alpha (ER-alpha) signaling pathway in the presence of an antagonist - cell viability counter screen (AID 1259386);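 note: series mostly up to about 92 µM; cells exposed to compounds for 22 h at 37 °C before the viability read; nearly all actives have a fitted effect of over 30% in size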
Procedure, shortened: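 In this counter screen, compound effects on VM7Luc4E2 viability were tested in the presence of the antagonist ICI-182,780 at 10.0nM final. Compounds were dosed at 15 concentrations, exposure lasted 22hr, and the CellTiter-Fluor signal was read.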

[17] = biological target: Estrogen receptor (Homo sapiens) (UniProt P03372); test: qHTS assay to identify small molecule antagonists of the estrogen receptor alpha (ER-alpha) signaling pathway using the BG1 cell line in the presence of 0.1 nM 17-beta-estradiol (AID 1259244); note: nearly all actives have a fitted effect of over 50% in size; note: potency is the fitted concentration of half-maximal effect
Chain of Estrogen receptor (Homo sapiens) (P03372 whole entry, looked up): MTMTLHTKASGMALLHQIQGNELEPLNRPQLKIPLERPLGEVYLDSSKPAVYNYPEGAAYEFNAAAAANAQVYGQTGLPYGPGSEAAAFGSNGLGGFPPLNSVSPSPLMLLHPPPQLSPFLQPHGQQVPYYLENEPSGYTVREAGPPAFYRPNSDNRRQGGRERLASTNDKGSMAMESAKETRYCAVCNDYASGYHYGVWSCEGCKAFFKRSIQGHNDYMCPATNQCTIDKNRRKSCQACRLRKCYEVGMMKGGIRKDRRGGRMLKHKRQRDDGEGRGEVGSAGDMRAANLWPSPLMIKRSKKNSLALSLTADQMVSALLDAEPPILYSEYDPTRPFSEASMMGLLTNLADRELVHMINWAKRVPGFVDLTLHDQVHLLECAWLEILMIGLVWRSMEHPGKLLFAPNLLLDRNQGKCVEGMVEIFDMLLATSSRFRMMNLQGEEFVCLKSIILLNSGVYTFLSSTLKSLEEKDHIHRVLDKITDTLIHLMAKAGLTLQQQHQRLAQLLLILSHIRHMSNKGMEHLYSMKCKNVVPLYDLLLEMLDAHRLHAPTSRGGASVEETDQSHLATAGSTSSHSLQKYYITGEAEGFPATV
Procedure, shortened: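 Reporter is a stably transfected luciferase under four estrogen responsive elements in VM7Luc4E2 cells expressing native full-length ER-alpha; inhibition of 0.1 nM (final) 17beta-estradiol-driven signal over 22 h is read by luminescence.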

[18] = biological target: Estrogen receptor beta (Homo sapiens) (UniProt Q92731); test: qHTS assay to identify small molecule agonists of the estrogen receptor beta (ER-beta) signaling pathway (AID 1259377; active = well fitted activation curve with a large enough effect in the signal ratio in the repeat runs, not every such curve was filed as active; the % refers to the signal ratio)
Chain of Estrogen receptor beta (Homo sapiens) (Q92731 whole entry, looked up): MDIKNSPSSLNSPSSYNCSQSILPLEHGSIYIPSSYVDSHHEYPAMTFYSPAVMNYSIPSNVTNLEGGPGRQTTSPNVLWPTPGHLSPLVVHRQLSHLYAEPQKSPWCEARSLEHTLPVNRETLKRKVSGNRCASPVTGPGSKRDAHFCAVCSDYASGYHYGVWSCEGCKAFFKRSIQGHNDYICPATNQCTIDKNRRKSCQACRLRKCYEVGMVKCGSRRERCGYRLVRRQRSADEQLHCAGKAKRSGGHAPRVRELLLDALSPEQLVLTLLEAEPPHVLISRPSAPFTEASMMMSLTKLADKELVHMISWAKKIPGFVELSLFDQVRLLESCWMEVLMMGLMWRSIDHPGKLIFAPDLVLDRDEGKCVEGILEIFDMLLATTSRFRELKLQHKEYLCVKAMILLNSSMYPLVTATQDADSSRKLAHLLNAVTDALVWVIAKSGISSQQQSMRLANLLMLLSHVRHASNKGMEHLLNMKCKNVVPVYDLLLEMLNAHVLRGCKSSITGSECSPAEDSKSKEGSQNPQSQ
Procedure, shortened: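 HEK293T ER-beta-UAS-bla; 2% charcoal-stripped FBS; cells pre-incubated 6 hr, compound 16 hr, 37C/5% CO2; LiveBLAzer B/G FRET substrate 2 h RT; fluorescence intensity read.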

[19] = biological target: Estrogen receptor beta (Homo sapiens) (UniProt Q92731); test: qHTS assay to identify small molecule antagonists of the estrogen receptor beta (ER-beta) signaling pathway (AID 1259378; active = well fitted inhibition curve with a large enough effect in the signal ratio in the repeat runs, not every such curve was filed as active; the % refers to the signal ratio)
Procedure, shortened: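 Antagonist mode: compounds added to beta-lactamase reporter HEK293T ER-beta-UAS cells stimulated with E2 (1nM final), 16 hr at 37C. LiveBLAzer B/G FRET substrate, 2 hours room temperature, fluorescence read-out.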

[20] = biological target: Estrogen receptor (Homo sapiens) (UniProt P03372); test: qHTS assay to identify small molecule agonists of the estrogen receptor alpha (ER-alpha) signaling pathway in the presence of an antagonist (AID 1259383; calls by dose curve; note: top concentration of the series differs between compounds; nearly all actives have a fitted effect of over 15% in size)
Procedure, shortened: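 Readout was ERE-driven luciferase luminescence in VM7Luc4E2 cells, which express full-length ER-alpha endogenously. Compounds were tested at 15 concentrations for 22hr alongside 10.0nM ICI-182,780 (final concentration).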

| SMILES | Potency [1] | Potency [2] | Potency [3] | Potency [4] | Potency [5] | Potency [6] | Potency [7] | Potency [8] | Potency [9] | Potency [10] | Potency [11] | outcome [12] | Potency [13] | outcome [14] | Potency [15] | Potency [16] | Potency [17] | Potency [18] | Potency [19] | Potency [20] |
| --- | --- | --- | --- | --- | --- | --- | --- | --- | --- | --- | --- | --- | --- | --- | --- | --- | --- | --- | --- | --- |
| Nc1ccc(C(=O)O)c(O)c1 | inactive | inactive | inactive | inactive | inactive | inactive | inactive | inactive | inactive | inactive | inactive | inactive | inactive | inactive | inactive | inactive |  |  |  |  |
| CC(CO)Oc1ccccc1 (configuration not stated) | inactive | inactive |  | inactive | inactive | inactive | inactive | inactive |  | inactive | inactive | inactive | inactive |  | inactive |  | inactive | inactive | inactive | inactive |
| NC(=O)c1cccc([N+](=O)[O-])c1 | inactive | inactive |  | inactive | inactive | inactive | inactive | inactive | inactive | inactive | inactive | inactive | inactive |  | inactive | inactive | inactive | inactive | inactive |  |
| CC(C)(C)NSc1nc2ccccc2s1 | inactive | inactive |  | inactive | inactive |  | inactive | inactive | inactive | inactive |  | inactive | inactive |  | inactive | inactive | inactive | inactive |  | inactive |
| Cc1cccc(C)c1NC(=O)c1ccc(N)cc1 | inactive | inactive |  | inactive | inactive |  | inactive | inactive |  | inactive |  | inactive | inactive |  | inactive | inactive | inactive | inactive | inactive |  |
| NC(=S)NC(N)=S | inactive | inactive |  | inactive | inactive | inactive | inactive | inactive |  | inactive |  | inactive | inactive | inactive | inactive |  | inactive |  |  | inactive |
| Clc1sc(Cl)c(Cl)c1Cl | inactive | inactive |  | inactive | inactive | inactive | inactive | inactive | inactive | inactive | inactive | inactive | inactive |  | inactive |  | inactive | inactive | inactive | inactive |
| COc1c(C)c2c(c(O)c1C/C=C(\C)CCC(=O)OCCN1CCOCC1)C(=O)OC2 | inactive | inactive | inactive | inactive | inactive | inactive | inactive | inactive |  | inactive | 0.335 µM (active) | inactive |  | inactive | inactive | inactive | inactive | inactive |  | inactive |
| C=CC(=O)Nc1cc2c(Nc3ccc(F)c(Cl)c3)ncnc2cc1OCCCN1CCOCC1 | 0.376 µM (active) | 7.5 µM (active) | 0.891 µM (active) | inactive | inactive | 3.76 µM (active) | 7.5 µM (active) | inactive | 1.68 µM (active) | 0.841 µM (active) | 23.7 µM (active) | inactive | inactive | inactive | 26.6 µM (active) |  | inactive |  |  | inactive |
| COC(=O)Nc1nc2ccc(C(=O)c3ccccc3)cc2[nH]1 | inactive | inactive |  |  | inactive | inactive | 3.35 µM (active) | inactive |  |  | inactive | inactive | inactive | inactive |  | inactive | inactive |  |  | inactive |
| CCCCCCOC(=O)C(C)CC (configuration not stated) | inactive | inactive |  | inactive | inactive | inactive | inactive | inactive | inactive | inactive | inactive | inactive | inactive | inactive | inactive |  | inactive |  |  | inactive |
| CCOc1ccc2ccccc2c1C(=O)N[C@@H]1C(=O)N2[C@@H]1SC(C)(C)[C@@H]2C(=O)O | inactive | inactive | inactive | inactive | inactive | inactive | inactive | inactive | inactive | inactive |  | inactive | inactive | inactive | inactive | inactive | inactive |  |  | inactive |
| CC(C)=CCNc1ncnc2c1ncn2[C@@H]1O[C@H](CO)[C@@H](O)[C@H]1O | inactive | inactive |  | inactive | inactive | 13.3 µM (active) |  | inactive | 2.98 µM (active) | inactive | 13.3 µM (active) | inactive | 11.9 µM (active) | inactive | inactive | inactive |  |  |  | inactive |
| CCCc1ccc(OCC(=O)N2CCN(C(=O)COc3ccc(CCC)cc3OC)CC2)c(OC)c1 | inactive | 26.6 µM (active) |  | inactive | inactive |  | inactive | inactive |  |  |  | inactive | inactive | inactive | inactive | inactive | 29.8 µM (active) |  |  | inactive |
